Data on 74 compounds can be found in the supplement of paper PMC6135742.

Where a name gives a salt, the structure may show the parent alone. ± gives the standard deviation of the averaged measurements. The full ranking holds about 2,600 compounds; the median of “total cell number (DAPI+ nuclei) relative to DMSO vehicle control” is about -1.4, and the lowest 2% start at about -23. This excerpt belongs to a sample that is enriched for the lowest values.

This test relates to jimpy (Plp1 jimpy) mouse iPSC-derived oligodendrocyte progenitor cells. Nature of the test: total cell number (DAPI+ nuclei) relative to DMSO vehicle control (SDs above negative control mean); higher = more surviving cells. The settings on record: 10 µM; 3 days. As for the experimental part: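 Primary phenotypic screen of >3,000 bioactive compounds (Selleck L1700 and Sigma LO1280 libraries) at a single dose of 10 µM. Compounds were added to jimpy (Plp1 mutant) mouse iPSC-derived OPCs at the start of thyroid hormone-induced oligodendrocyte differentiation, one well per compound in 384-well plates. After 3 days cells were stained for MBP, Sox10 and DAPI and imaged with an Operetta system. MBP+ oligodendrocyte number and total cell number were expressed as the number of SDs above the mean of the DMSO negative control on the same plate (n=16 control wells per plate). Hits were defined as >=4 SD for oligodendrocytes and >=2 SD for total cells.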
With `C=CCc1cccc(/C=N/NC(=O)CN2CCN(Cc3ccccc3)CC2)c1O`, the total cell number was -9.01 ± 1.4. Take `O=C(Nc1ccc(S(=O)(=O)Nc2ccccc2Cl)c(Cl)c1)c1ccccn1`: the total cell number was determined as 0.173. Then `O=c1cc2c(=O)oc3cc(O)c(O)oc3c2c(O)c1O` [Galloflavin potassium], with -1.51. Then `CN1CCN(C(=O)c2cc3cc(Cl)ccc3[nH]2)CC1`, with -2.98; and `Cc1[nH]c(/C=C2\C(=O)Nc3ccc(S(=O)(=O)Cc4c(Cl)cccc4Cl)cc32)c(C)c1C(=O)N1CCC[C@@H]1CN1CCCC1`, with -27.2; and `Cc1[nH]c(/C=C2\C(=O)Nc3ccc(S(=O)(=O)N(C)c4cccc(Cl)c4)cc32)c(C)c1C(=O)N1CCN(C)CC1`, with -26.7.

As to `CC(C)C[C@H](NC(=O)[C@H]1O[C@@H]1C(=O)O)C(=O)NCCCCN=C(N)N`, the total cell number is -3.4 ± 0.35. The compound `CN1[C@@H]2CC[C@H]1C[C@@H](OC(=O)C(O)c1ccccc1)C2` (mixture of isomers) [DL-Homatropine hydrobromide] yielded a total cell number of 0.0407.

Take `Cc1nc(NC(=O)N2CCC[C@H]2C(N)=O)sc1-c1ccnc(C(C)(C)C(F)(F)F)c1`: the total cell number is -10.3. Then `COc1cc(C(O)C(=O)O)ccc1O` (racemic) [(±)-Vanillylmandelic acid], with -0.443. As for `CC(=O)Nc1nc(C)c(-c2ccc(Cl)c(S(=O)(=O)NCCO)c2)s1`, the total cell number was -15.8. The compound `C[C@H](c1ccc(F)cc1CCCC(=O)O)N(c1cc(F)ccc1F)S(=O)(=O)c1ccc(Cl)cc1` showed a total cell number of -4.06. Then `CCN(CC)CCCCNc1ncc2cc(-c3cc(OC)cc(OC)c3)c(NC(=O)NC(C)(C)C)nc2n1`, with -24.8; and `CCN(CC)CCCCCCCCOC(=O)c1cc(OC)c(OC)c(OC)c1` [TMB-8 hydrochloride], with 2.1. Consider `COc1cc(OC)cc(-c2cc3cnc(N)nc3nc2NC(=O)NC(C)(C)C)c1`, for which the total cell number is -5.24. Regarding `C=C1CC[C@@H]2[C@](C)(CO)[C@H](O)CC[C@@]2(C)[C@@H]1C/C=C1/C(=O)OC[C@H]1O` [Andrographolide], the total cell number is -9.57. In turn, `C=CC(=O)Nc1ccc2ncnc(Nc3cccc(Br)c3)c2c1` showed a total cell number of -13.1. As for `N[C@@H](Cc1ccc(F)cc1)C(=O)O` [p-Fluoro-L-phenylalanine], the total cell number was -1.39. For `Cc1ccc([N+](=O)[O-])cc1S(=O)(=O)N(C)/N=C/c1cnc2ccc(Br)cn12`, the total cell number was -25.8.

`O=C(O)C1=CO[C@@H](O[C@@H]2O[C@H](CO)[C@@H](O)[C@H](O)[C@H]2O)[C@@H]2C(CO)=CC[C@H]12` [Geniposidic acid] registered a total cell number of -0.368. In the case of `COc1ccc(S(=O)(=O)Nc2nc(-c3cccc([N+](=O)[O-])c3)cs2)cc1OC` it was -0.431. `O=C(c1cc(O)c(O)c([N+](=O)[O-])c1)c1ccccc1F` came in with a total cell number of 0.768. In turn, `CC1(C)CCC(CN2CCN(c3ccc(C(=O)NS(=O)(=O)c4ccc(NCC5CCOCC5)c([N+](=O)[O-])c4)c(Oc4cnc5[nH]ccc5c4)c3)CC2)=C(c2ccc(Cl)cc2)C1` displayed a total cell number of -3.38. For the compound `CN(C)CC[C@H](CSc1ccccc1)Nc1ccc(S(=O)(=O)NC(=O)c2ccc(N3CCN(Cc4ccccc4-c4ccc(Cl)cc4)CC3)cc2)cc1[N+](=O)[O-]`, the total cell number is -23.1. In turn, `CC1(C)CCC(c2ccc(Cl)cc2)=C(CN2CCN(c3ccc(C(=O)NS(=O)(=O)c4ccc(N[C@H](CCN5CCOCC5)CSc5ccccc5)c(S(=O)(=O)C(F)(F)F)c4)cc3)CC2)C1` [ABT-263 (Navitoclax)] registered a total cell number of -16.7. Then `CCOC(=O)c1c(CSc2ccccc2)n(C)c2cc(Br)c(O)c(CN(C)C)c12` [Arbidol HCl], with -4.97; and `COC(=O)C1=C(C)NC(C)=C(C(=O)OCCN2CCN(C(c3ccccc3)c3ccccc3)CC2)C1c1cccc([N+](=O)[O-])c1` (centres undefined) [Manidipine 2HCl], with -11.4; and `COC(=O)C1=C(C)NC(C)=C(C(=O)OCCN2CCN(C(c3ccccc3)c3ccccc3)CC2)C1c1cccc([N+](=O)[O-])c1` (centres undefined) [Manidipine], with -13.

In turn, `C=CCN1CCc2cc(O)c(O)cc2C(c2ccccc2)C1` (racemic) came in with a total cell number of -1.7. As for `C[C@@]1(C(=O)Nc2ccc(F)nc2)CCCN1c1nc(Nc2cc(C3CC3)n[nH]2)c2cccn2n1`, the total cell number was -24.7.

Consider `O=C(COc1cccc2c(=O)[nH]ccc12)c1ccccc1`, for which the total cell number was -0.123.

`CCc1ccc2c(-c3cccc(Cl)c3)nc(=O)n(CC)c2n1` showed a total cell number of 0.722. The compound `CC(C)NC[C@@H](C(=O)N1CCN(c2ncnc3c2[C@H](C)C[C@H]3O)CC1)c1ccc(Cl)cc1` came in with a total cell number of -8.76.

`COc1ccc(C2=N[C@@H](c3ccc(Cl)cc3)[C@@H](c3ccc(Cl)cc3)N2C(=O)N2CCNC(=O)C2)c(OC(C)C)c1` [Nutlin-3] displayed a total cell number of -23.5. In the case of `C=C1C(=O)O[C@@H]2/C=C(\C)CC/C=C(\C)CC[C@@H]12` [Costunolide] it was -21. `CN1CCN(c2ccc3nc(-c4c(N)c5c(F)cccc5[nH]c4=O)[nH]c3c2)CC1` [Dovitinib (TKI-258) Dilactic Acid] had a total cell number of -12.1. Consider `CN1CCN(c2ccc3nc(-c4c(N)c5c(F)cccc5[nH]c4=O)[nH]c3c2)CC1` [Dovitinib (TKI-258, CHIR-258)], for which the total cell number is -25.7. For the compound `COc1cc(CCc2cc(NC(=O)c3ccc(N4CC(C)NC(C)C4)cc3)n[nH]2)cc(OC)c1` (centres undefined), the total cell number is -10.9.

Take `NC/C=C/C(=O)O` [(E)-4-amino-2-butenoic acid]: the total cell number was -1.89. Then `CC(C)NCC(O)COc1cccc2ccccc12` (racemic) [(±)-Propranolol hydrochloride], with -1.57; and `c1ccc(-c2[nH]ncc2-c2ccnc3ccccc23)nc1`, with -2.66; and `OC[C@H]1O[C@H]([S-])[C@H](O)[C@@H](O)[C@@H]1O.[Au+]` [Aurothioglucose], with -2.94.

Compound `O=C(c1ccc(/C=C/c2n[nH]c3ccccc23)cc1)N1CCNCC1` yielded a total cell number of -13.2. In turn, `COCC[n+]1c2c(n(Cc3cnccn3)c1C)C(=O)c1ccccc1C2=O` [YM155 (Sepantronium Bromide)] yielded a total cell number of -27.7. With `Cc1ccc2c(c1)C(=O)C1(O)CCN(c3ccccc3)C1=N2` (single isomer, unassigned; (-)) [(-)-Blebbistatin], the total cell number was -14.8.

`CN1CCN(CCOc2cc(OC3CCOCC3)c3c(Nc4c(Cl)ccc5c4OCO5)ncnc3c2)CC1` [Saracatinib (AZD0530)] returned a total cell number of -22.8. For the compound `CNC(=O)CN1CCC(Oc2cc3c(Nc4cccc(Cl)c4F)ncnc3cc2OC)CC1` [AZD8931 (Sapitinib)], the total cell number was -10.1. In the case of `Cc1ccc(Sc2cncc3sc(C(N)=O)cc23)cc1` it was 0.0291; in that of `O=C(Nc1ccccc1)N1CCN(c2nc(-c3ccccc3)ns2)CC1`, 0.543; in that of `CC(C)C[C@H](C(=O)O)c1cc(-c2ccc(C(F)(F)F)cc2)cc(-c2ccc(C(F)(F)F)cc2)c1`, 10.7. Compound `COc1ccccc1CN[C@H]1CCCN[C@H]1c1ccccc1` came in with a total cell number of -1.93. For `CCCCCCCCCCCCCCCCn1cc[n+](Cc2ccccc2)c1C`, the total cell number is -16.7. Take `CCCCCN(CCCOC)C(=O)C(CCC(=O)O)NC(=O)c1ccc(Cl)c(Cl)c1` (centres undefined) [Loxiglumide]: the total cell number was -0.322. Compound `COc1cc(OC2CCN(C)CC2)ccc1Nc1ncc2c(n1)n(C1CCCC1)c(=O)n2C` yielded a total cell number of -7.07.

`CC[C@@H]1C(=O)N(C)c2cnc(Nc3ccc(C(=O)N[C@H]4CC[C@H](N5CCN(CC6CC6)CC5)CC4)cc3OC)nc2N1C(C)C` [Volasertib (BI 6727)]: the total cell number was -14.6. For `CC[C@@H]1C(=O)N(C)c2cnc(Nc3ccc(C(=O)NC4CCN(C)CC4)cc3OC)nc2N1C1CCCC1`, the total cell number was -26.1. Consider `CN1C2=CC(=O)/C(=N\NC(N)=O)C=C2CC1S(=O)(=O)O` (centres undefined) [Carbazochrome sodium sulfonate (AC-17)], for which the total cell number was -0.411. Compound `CC1=C(C(=O)OC(C)C)C(c2cccc([N+](=O)[O-])c2)C(C(=O)OC2CN(C(c3ccccc3)c3ccccc3)C2)=C(N)N1` (centres undefined) [Azelnidipine] returned a total cell number of -12.3. The compound `CNCc1cc(-c2ccccc2F)n(S(=O)(=O)c2cccnc2)c1` came in with a total cell number of -1.01.

On to `CNC(=O)c1cc(Oc2ccc(NC(=O)Nc3ccc(Cl)c(C(F)(F)F)c3)c(F)c2)ccn1` [Regorafenib (BAY 73-4506)], for which the total cell number came out at 0.684. For the compound `C=CC(=O)Nc1cccc(Oc2nc(Nc3ccc(N4CCN(C)CC4)cc3)ncc2Cl)c1`, the total cell number was -26.9. The compound `C=CC(=O)Nc1cccc(Oc2nc(Nc3ccc(N4CCN(C)CC4)cc3OC)ncc2Cl)c1` displayed a total cell number of -24.9. `Cc1cnc(Nc2ccc(N3CCN(C)CC3)cc2)nc1Nc1cccc(S(=O)(=O)NC(C)(C)C)c1` gave a total cell number of -12.1. `CNC(=O)c1ccccc1Nc1nc(Nc2ccc(N3CCOCC3)cc2OC)ncc1Cl` displayed a total cell number of -12.2. In the case of `Cc1cc(Nc2ncc(Cl)c(Nc3ccccc3S(=O)(=O)C(C)C)n2)c(OC(C)C)cc1C1CCNCC1`, the total cell number was -16.3.

Take `C=CC(=O)Nc1cccc(Sc2nc(Nc3ccc(N4CCN(C)CC4)cc3)ncc2Cl)c1`: the total cell number was -26.9. With `C=CC(=O)Nc1cccc(Nc2nc(Nc3ccc(N4CCN(C(C)=O)CC4)cc3OC)ncc2C(F)(F)F)c1`, the total cell number is -15.5. Compound `C=CC(=O)Nc1cccc(Nc2nc(Nc3ccc(Oc4ccnc(C(=O)NC)c4)cc3)ncc2F)c1` displayed a total cell number of -15. The compound `CCC(=O)Nc1cccc(Oc2nc(Nc3ccc(N4CCN(C)CC4)cc3OC)ncc2Cl)c1` had a total cell number of -15.2. As for `COc1cc(N2CCC(N3CCN(C)CC3)CC2)ccc1Nc1ncc(Cl)c(Nc2ccccc2S(=O)(=O)C(C)C)n1`, the total cell number was -27.1.

`C=CCn1c(=O)c2cnc(Nc3ccc(N4CCN(C)CC4)cc3)nc2n1-c1cccc(C(C)(C)O)n1` gave a total cell number of -14.6. The compound `Cn1c(=O)c(-c2c(Cl)cccc2Cl)cc2cnc(Nc3ccc(N4CCOCC4)cc3)nc21` had a total cell number of -9.85.

As to `CC(C)(CO)Cc1cc(C(C)(C)C)c(O)c(C(C)(C)C)c1`, the total cell number worked out at 1.01. The compound `COC(=O)C1=C(C)NC(C)=C(C(=O)OC(C)(C)CN(C)CCC(c2ccccc2)c2ccccc2)C1c1cccc([N+](=O)[O-])c1` (centres undefined) [Lercanidipine hydrochloride hemihydrate] came in with a total cell number of -8.91.
